Rows were chosen to be rich in hits. Some 3.7% of all compounds tested hit in one or more screens of this group.
NLRP3 yeast inh: NALP3 inflammasome inhibitors in reconstituted yeast, primary screen, luminescence, uHTS; Yeast reconstituted NLRP3/ASC/caspase-1, beta-gal luminescence, 24 h; inhibition, % at 10 µM; 330,000 tested, 0.39% active;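 active = inhibition of 50% or more; inactive = inhibition below 50%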;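 note: plate controls were induced DMSO wells for no effect and uninduced yeast grown without galactose for full effect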
tim23-1 inh: growth inhibitors of tim23-1 mutant yeast, primary screen, luminescence, uHTS. AID 463212, 2010. inhibition, % at 20 µM. 330,000 tested, 1.3% active. S. cerevisiae tim23-1 growth, BacTiter-Glo luminescence, 24 h;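 active = growth inhibition of the mutant yeast at or above 50%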;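 note: temperature-sensitive mutant grown at 25 °C; plate controls were DMSO-treated mutant yeast for no effect and medium wells lacking yeast for full effect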
PfHsp90 set2: growth inhibition of PfHsp90-expressing yeast, primary screen, antimalarial PfHsp90 inhibitor project, S. cerevisiae, BacTiter-Glo luminescence, single point, set 2; AID 504621, 2011; inhibition, % at 9.4 µM; 310,000 tested, 0.32% active; BacTiter-Glo ATP, 48 h; yeast lacking PDR1 and PDR3 efflux regulators;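 active = every replicate shows inhibition above about 80%, whatever the replicate mean, limit read from the data; inconclusive = mean inhibition reaches the set limit but some replicate falls short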;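 note: 0% = DMSO neutral controls and 100% = 20 µM radicicol positive controls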
tim10-1 inh: growth inhibitors of tim10-1 mutant yeast, primary screen, luminescence, uHTS; S. cerevisiae tim10-1 ts strain growth, BacTiter-Glo, 24 h; inhibition, % at 20 µM; 330,000 tested, 2.2% active; AID 463190, 2010;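 active = inhibition of at least 40%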;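 note: mutant grown at 25 °C; 0% = DMSO wells with yeast and 100% = wells holding no yeast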
TIM10 inh: growth inhibitors of isogenic TIM10 control yeast, primary screen, counter-screen for tim10-1 yeast inhibitor project, luminescence, uHTS | inhibition, % at 10 µM | 330,000 tested, 1.4% active | S. cerevisiae TIM10 strain growth, BacTiter-Glo luminescence, 24 h | AID 463195, 2010;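 active = inhibition of 40% or more at the single tested concentration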;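 note: wild-type TIM10 isogenic control strain grown at permissive 25 °C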
tim10-1 conf: growth inhibitors of tim10-1 mutant yeast, confirmation, single concentration, luminescence, S. cerevisiae; shares compounds with tim10-1 inh; S. cerevisiae tim10-1 ts strain growth, BacTiter-Glo, 24 h; inhibition, % at 20 µM; 7,400 tested, 56% active; AID 463213, 2010;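 active = inhibition of yeast growth at or above a set limit in either of two repeat tests at 20 µM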;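 note: tim10-1 mutant grown at permissive 25 °C to find synthetic lethal compounds; 0% = DMSO yeast wells and 100% = medium wells without yeast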
tim10 confirm: growth inhibitors of wild-type TIM10 yeast, confirmation, counter-screen for tim10-1 synthetic lethality project, single concentration, luminescence, S. cerevisiae; shares compounds with TIM10 inh; S. cerevisiae tim10 strain growth, BacTiter-Glo luminescence, 24 h; inhibition, % at 10 µM; 4,600 tested, 63% active; AID 463215, 2010;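 active = inhibition of yeast growth at or above a set limit in either of two replicates at 10 µM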;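 note: this counterscreen used the strain with wild-type TIM10; 0% = yeast with DMSO and 100% = medium wells lacking yeast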
Active calls of the source: *; u = inconclusive; x = not tested or not shown.

SMILES | NLRP3 yeast inh | tim23-1 inh | PfHsp90 set2 | tim10-1 inh | TIM10 inh | tim10-1 conf | tim10 confirm
CCOc1ccc(CCNC(=O)c2cccc(NC3=NC4CS(=O)(=O)CC4S3)c2)cc1 (stereo unspecified) | 5 | 5 | 31 | 6 | -9 | x | x
O=C(O)Cc1cn(-c2ccccc2)nc1-c1ccc(Cl)cc1 | 18 | 14 | 21 | 10 | 0 | x | x
N/C(=N\OC(=O)Cc1ccc(-c2ccccc2)cc1)c1ccccn1 | 18 | 30 | -1 | 54* | 53* | 50* | 28
CCCCCCCC[n+]1cccc(C(=O)N(CC)CC)c1 | 8 | 19 | -10 | -4 | -3 | x | x
CCCc1nc2sc3ccccc3c(=O)c2c(=O)n1CCOC | 21 | -6 | x | 6 | -21 | x | x
O=C(NC(=S)Nc1ccc(CN2CCOCC2)cc1)c1ccc(-c2ccc(Br)cc2)o1 | 16 | 35 | x | -7 | 7 | x | x
COc1cc(NC(=O)c2ccc([N+](=O)[O-])o2)ccc1NC(=O)c1ccco1 | 22 | 46 | 11 | 46* | 47* | 45* | 60*
S=C(NCCCc1ccccc1)Nc1ccccc1Cl | 11 | 30 | 17 | 49* | 52* | 38* | 41*
CN1CCN(C(=O)C23CC4CC(C)(CC(C)(C4)C2)C3)CC1 | 2 | 10 | -11 | -4 | 3 | x | x
CC1(CC(=O)N/N=C/c2ccc(OCc3ccc(Cl)cc3Cl)cc2)OCCCO1 | 14 | 42 | 23 | 63* | 49* | 41* | 2
Cn1c(=O)[nH]c(=O)c2c1nc(N1CCCCC1)n2CCOc1ccccc1 | 4 | 22 | 28 | 20 | 21 | x | x
Cc1cc(C)cc(NC(=O)c2ccc([N+](=O)[O-])o2)c1 | 11 | -24 | -58 | 49* | 83* | 34* | 82*
CCCCCC(=O)NC(=S)Nc1cccc(C(C)=O)c1 | 4 | 42 | 7 | 40 | 43* | 29 | 25
Cc1ccc(-c2csc(N3CCN(c4cc5c(cc4Cl)nc(C)n5CCN4CCCCC4)CC3)n2)cc1 | 19 | 47 | x | 41* | 9 | 11 | x
Cc1cc(C)c(C#N)c(Cl)n1 | -2 | 6 | -11 | -5 | -6 | x | x
O=C(NN1C(=O)/C(=C/c2ccc(O)cc2)SC1=S)c1cccc(O)c1 | 40 | 6 | -5 | 6 | 5 | x | x
O=C(/C=C/c1c[nH]c2ccccc12)c1ccccc1 | 40 | 18 | 33 | 45* | 53* | 37* | -16
O=C1CC(c2ccc3c(c2)OCCO3)Oc2ccc([N+](=O)[O-])cc21 (stereo unspecified) | 9 | 47 | -14 | 42* | 45* | 39* | 54*
CCC(C(=O)O/N=C(\N)c1ccc(Cl)cc1)c1ccccc1 (stereo unspecified) | -10 | 11 | -21 | 75* | 63* | 63* | 71*
COc1ccc(-c2nnc(OC)c3ccccc23)cc1 | 39 | 41 | -1 | 22 | -14 | x | x
CCC(C)N=C1CC(C)(C)CC(=O)/C1=C(/O)Cc1ccccc1 (stereo unspecified) | 21 | 27 | 14 | 30 | 11 | x | x
O=C(O)/C=C/C(=O)NCCC(c1ccccc1)c1ccccc1 | -10 | 4 | 25 | -2 | -1 | x | x
O=C(N/N=C/c1ccc([N+](=O)[O-])o1)c1cc2ccccc2o1 | 11 | 40 | 3 | 59* | 45* | 56* | 79*
CCN(c1cccc(C)c1)S(=O)(=O)c1cnc[nH]1 | 17 | 12 | 11 | 10 | 15 | x | x
O=[N+]([O-])c1cnc2ccccc2c1 | -13 | 17 | -10 | 14 | 0 | x | x
SMILES | NLRP3 yeast inh | tim23-1 inh | PfHsp90 set2 | tim10-1 inh | TIM10 inh | tim10-1 conf | tim10 confirm
CC1(C)CC2CC(C)(CN2C(=S)NC(=O)c2ccccc2Cl)C1 (stereo unspecified) | 50 | 48 | 13 | 41* | 42* | 32* | 10
CC(/C=N/n1c(C2CCCCC2)n[nH]c1=S)=C\c1ccccc1 | 22 | 38 | -29 | 48* | 49* | 19 | 31*
O=C(Nc1cccc(NC(=O)c2ccc(-c3ccc(Br)cc3)o2)c1)c1ccco1 | 4 | -26 | 13 | 17 | 24 | x | x
CC1CCc2nc(NC(=O)C3CC3)sc2C1 (stereo unspecified) | -17 | 40 | -8 | 36 | 17 | x | x
O=C(CCN1C(=O)NC2(CCCC2)C1=O)Nc1ccc(-c2nc3ccccc3s2)cc1 | -12 | 25 | 0 | 11 | 10 | x | x
CC1CN(c2nc3c(c(=O)n(Cc4ccc(Cl)c(Cl)c4)c(=O)n3C)n2C)CC(C)O1 (stereo unspecified) | 7 | 39 | -40 | 49* | 45* | 43* | 33*
Cc1c(N2C(=O)/C(=C\C3CC=CCC3)SC2=S)c(=O)n(-c2ccccc2)n1C (stereo unspecified) | 15 | 48 | x | 46* | 42* | 39* | 33*
CCCc1cc(N2CCCC2)n2nc(C)c(-c3ccccc3)c2n1 | 28 | 46 | x | 47* | 51* | 23 | 19
O=C(Nc1ccc(S(=O)(=O)Nc2ncccn2)cc1)c1ccc(F)c(S(=O)(=O)N2CCOCC2)c1 | -1 | 9 | 2 | -9 | -15 | x | x
O=C1/C(=C/c2ccncc2)CCc2ccccc21 | 8 | 47 | 9 | 50* | 45* | 56* | 55*
CC(C)c1ccc(/C=C(\c2nc3ccccc3[nH]2)S(=O)(=O)c2ccccc2)cc1 | 16 | 45 | -9 | 54* | 46* | 47* | 37*
CCOc1ccc(-n2c(-c3ccccc3)nnc2-c2ccccc2)cc1 | 25 | 7 | -12 | 21 | 28 | x | x
Cc1ccc(C)c(-n2c(C)cc(/C=N/NC(=O)c3c(C)nc4cc(C)ccn34)c2C)c1 | -3 | 39 | x | 53* | 42* | 32 | 27
CC(=O)NC1C(c2nc3ccccc3s2)=C(c2ccccc2)C(=O)N1c1ccc(C)cc1 (stereo unspecified) | 16 | 34 | 0 | 53* | 51* | 51* | 37*
O=C(NCc1ccco1)c1cccc(NS(=O)(=O)c2ccccc2F)c1 | 1 | 3 | 1 | 16 | 2 | x | x
COc1cc2c(cc1OC)CN(C(=S)Nc1cccc(Cl)c1C)CC2 | 11 | 0 | -1 | 3 | -14 | x | x
Oc1ccc(Br)cc1-c1cc(-c2ccccc2)n[nH]1 | 17 | 15 | -4 | 47* | 58* | 22 | -2
Cc1nc2ccccn2c1C(=O)/C=C/c1ccc(F)cc1 | 41 | 37 | x | 49* | 40* | 37* | 43*
